{
  "source": "PubChem BioAssay (Tox21)",
  "note": "Activity calls are given as the source filed them. Where a call stands in place of a potency, no number is given. Calls follow the shape of the dose curve; as a rule, active = well fitted curve in the direction sought with a large enough effect in the repeat runs; inconclusive = weak or mixed curves; inactive = flat fitted curve, though single readings scatter.",
  "data": [
    {"assay": "qHTS assay to test for compound auto fluorescence at 460 nm (blue) in HEK293 cells (AID 720678)", "settings": "blue autofluorescence 405/460 nm; series mostly up to 91.3 µM; fluorescence, % of triamterene: at the top concentration", "source_text": "National Center for Advancing Translational Sciences [NCATS]\nNIH Chemical Genomics Center [NCGC]\nU.S. Environmental Protection Agency [EPA]\nNational Institutes of Environmental Health Sciences [NIEHS]\nNational Toxicology Program [NTP]\nU.S. Food and Drug Administration [FDA]\nCompound auto fluorescence often interferes with screening of the compound library against various biological targets and signaling pathways. Some of these compounds may have fluorophoric properties. Such properties may interfere with the assay outputs resulting in false positives and/or negatives. To decrease such complications and ensure the compound activities are relevant in terms of biological response, the Tox21 10K compound library was screened for auto fluorescence.\nFrom the fluorophores used as reporter signals in our screening assays, the auto fluorescence equivalencies of compounds against three fluorophores have been evaluated: Triamterene, Fluorescein and Rose Bengal sodium for blue, green and red fluorescence, respectively. The fluorescence intensities were measured using Excitation/Emission wavelengths at 405/460nm, 485/535nm and 540/590nm for blue, green and red labels, respectively. This assay includes the blue fluorescence data.\nTox21 Assay Protocol Summary:\n2,000 HEK293 cells in 5 uL of culture medium containing 10% dialyzed FBS per well were dispensed into black wall/clear bottom 1536-well plates using a Multidrop Combi Dispenser (Thermo Scientific). The assay plates were incubated for 4-5 hr at 37C to allow cell attachment to the well bottom, followed by the transfer of 23 nL compound or DMSO vehicle by a pintool work station (Kalypsys, San Diego, CA). After the assay plates were incubated overnight at 37C and 5% CO2, fluorescence intensities in the assay plates were measured by an Envision (PerkinElmer, Shelton, CT) plate reader using three labels for measuring blue, green and red fluorescence at […] 460, 535 and 590nm respectively.", "values": [
      {"molecule": "CCCN(CCC)C(=O)SCC", "Potency": "inactive"},
      {"molecule": "OC[C@H]1O[C@@H](Oc2ccc(O)cc2)[C@H](O)[C@@H](O)[C@@H]1O", "Potency": "inactive"},
      {"molecule": "OCc1ccc(Cl)cc1Cl", "Potency": "inactive"},
      {"molecule": "OC1CCCCC1", "Potency": "inactive"},
      {"molecule": "C[n+]1ccn(CCO)c1", "Potency": "inactive"},
      {"molecule": "c1cnc2c(c1)ccc1cccnc12", "Potency": "inactive"},
      {"molecule": "CC(C)(C)NC[C@H](O)COc1nsnc1N1CCOCC1", "Potency": "inactive"},
      {"molecule": "CCOC(=O)CC(=O)OCC", "Potency": "inactive"},
      {"molecule": "CC(=O)Nc1ccc(CC(=O)O)cc1", "Potency": "inactive"},
      {"molecule": "CCCCCCCCO", "Potency": "inactive"},
      {"molecule": "CC(=O)OC[C@H]1O[C@@](COC(C)=O)(O[C@H]2O[C@H](COC(C)=O)[C@@H](OC(C)=O)[C@H](OC(C)=O)[C@H]2OC(C)=O)[C@@H](OC(C)=O)[C@@H]1OC(C)=O", "Potency": "inactive"},
      {"molecule": "O=[N+]([O-])c1cc(C(F)(F)F)ccc1Cl", "Potency": "inactive"},
      {"molecule": "CN=C(NC#N)NCCSCc1nc[nH]c1C", "Potency": "inactive"},
      {"molecule": "O=C(O)C1=NN(c2ccc(S(=O)(=O)O)cc2)C(=O)C1", "Potency": "inactive"},
      {"molecule": "Cc1cc(C)c(O)c(C)c1", "Potency": "inactive"},
      {"molecule": "CCCOC(=O)NCCCN(C)C", "Potency": "inactive"},
      {"molecule": "C=CC(=O)NCOCCCC", "Potency": "inactive"},
      {"molecule": "CC(=O)C(C)C", "Potency": "inactive"},
      {"molecule": "COC(=O)OC", "Potency": "inactive"},
      {"molecule": "O=C(O)Cc1c[nH]c2ccccc12", "Potency": "inactive"},
      {"molecule": "CCOC(=O)c1ccc(O)cc1", "Potency": "inactive"},
      {"molecule": "N[C@@H](Cc1cc(I)c(Oc2ccc(O)c(I)c2)c(I)c1)C(=O)O", "Potency": "inactive"},
      {"molecule": "Nc1cccc(C(F)(F)F)c1", "Potency": "inactive"},
      {"molecule": "CCCCCCCCCCCC(=O)N(C)CC(=O)O", "Potency": "inactive"},
      {"molecule": "CC1(C)C(=O)N(Cl)C(=O)N1Cl", "Potency": "inactive"},
      {"molecule": "Nc1cccc(N)n1", "fluorescence, % of triamterene": "6.85% (inactive)"},
      {"molecule": "Cc1cc(C)cc(O)c1", "Potency": "inactive"},
      {"molecule": "CCCCCCC(=O)O", "Potency": "inactive"},
      {"molecule": "CC1=CC(=O)CC(C)(C)C1", "Potency": "inactive"},
      {"molecule": "O=C1O[C@H]([C@H](O)CO)C(O)=C1O", "Potency": "inactive"},
      {"molecule": "CC(CN1c2ccccc2Sc2ccccc21)N(C)C", "note": "(stereo not given)", "Potency": "inactive"},
      {"molecule": "CCCOCC(C)O", "note": "(stereo not given)", "Potency": "inactive"},
      {"molecule": "O=C(NCC1CCCCN1)c1cc(OCC(F)(F)F)ccc1OCC(F)(F)F", "note": "(stereo not given)", "Potency": "inactive"},
      {"molecule": "CC(=O)OCc1ccc2c(c1)OCO2", "Potency": "inactive"},
      {"molecule": "CCCCCCCCCCCCCC(=O)O", "Potency": "inactive"},
      {"molecule": "C=C(CC(=O)O)C(=O)O", "Potency": "inactive"},
      {"molecule": "CCc1cccc(O)c1", "Potency": "inactive"},
      {"molecule": "COc1ccc2cc3[n+](cc2c1OC)CCc1cc2c(cc1-3)OCO2", "Potency": "inactive"},
      {"molecule": "Cc1cccc(C)c1[N+](=O)[O-]", "Potency": "inactive"},
      {"molecule": "CC(C)c1ccc(C(C)C)cc1", "Potency": "inactive"}
    ]}
  ]
}
